In the library only some 2.1% were active in any assay of this set; here they are far more common.
CF NFkB block: inhibitors of PAF-induced NF-kB signaling, primary screen, cell-based, GFP fluorescence, uHTS. inhibition, % at 5 µM. actives 0.86% (n = 360,000). KKLEB NF-kB-GFP reporter, GFP fluorescence overnight;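 active means at least 50% inhibition at 5 µM, scaled per plate between neutral and stimulator controls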;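 further: PAF is a Pseudomonas aeruginosa culture filtrate used as stimulus; plate controls were PAF-stimulated DMSO wells for no effect and unstimulated DMSO wells for full effect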
KKLEB cytotox: cytotoxicity in KKLEB CF airway cells, primary screen, cytotoxicity control for CF NF-kB inhibitor project, cell-based, uHTS, fluorescence assay plates; actives 0.36% (n = 360,000); activity change (cytotoxicity), % at 5 µM; KKLEB CF airway cells viability, ATPlite luminescence, overnight; active compounds read low; cells stimulated with P. aeruginosa culture filtrate;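 active means corrected activity change at or below -50% at 5 µM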
PAX8 inh HTS: inhibitors of PAX8-driven TPO luciferase reporter, primary screen, RMG-I cells, single concentration | actives 1.2% (n = 360,000) | AID 652154, 2013 | SteadyGlo, 24 h | inhibition, % at 12.6 µM;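 active means mean replicate inhibition at least 60% with every replicate also reaching 60%; inconclusive means only one of the two criteria is met; inactive means mean below 60% and not all replicates reaching 60%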;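 further: luciferase light reporting Pax8 driven TPO promoter activity; plate controls were median of neutral control wells for no effect and mitoxantrone controls for full effect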
HIF-2a inh: HIF-2a reporter inhibitors, primary screen, luminescence, 786-0 RCC cells | 786-0 RCC cells HIF-2a reporter, luciferase luminescence, overnight | inhibition, % at 18.8 µM | actives 0.72% (n = 360,000);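 active means inhibition of the luminescence signal of 40% or more relative to plate controls, in a single-dose primary screen at 18.75 µM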
EWS-Fli inh: EWS/Fli-driven NR0B1 reporter inhibitors, primary screen, A673 cells, NR0B1 luciferase, luminescence, MLPCN library; viability-normalised; inhibition, % at 12.6 µM; actives 0.67% (n = 350,000); AID 651661, 2012;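 active means mean inhibition of at least 50% after viability correction, with every replicate also passing that limit; inconclusive means mean reaches 50% but only one of two replicates passes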;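 further: firefly luciferase signal divided by Alamar Blue viability fluorescence both relative to DMSO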
* = called active by the depositor.

CN(C)/C=C(\C=N\OCc1ccc(Cl)cc1Cl)C(=O)Nc1ccc(Cl)c(Cl)c1 was read as CF NFkB block 56*, KKLEB cytotox -60* and HIF-2a inh 6.
CCCCCCCn1c2c(c(=N)c3c1CCC3)CCCC2 was read as CF NFkB block 47, KKLEB cytotox -23, PAX8 inh HTS 94*, HIF-2a inh 16 and EWS-Fli inh 63*.
Screening N/C(Cc1nc(-c2ccc(Br)cc2)cs1)=N\O returned CF NFkB block -9, KKLEB cytotox 20, PAX8 inh HTS 39, HIF-2a inh -207 and EWS-Fli inh -43.
Screening COc1ccc(-c2cc3nc(C)c(CCC(=O)NCc4ccc(F)cc4)c(C)n3n2)c(OC)c1 returned CF NFkB block 4, KKLEB cytotox -14, PAX8 inh HTS -13, HIF-2a inh 16 and EWS-Fli inh 3.
`CCC(C)NC(=O)N[C@@H](Cc1ccccc1)C(=O)O` (stereo not given in full) gave CF NFkB block 13, KKLEB cytotox -85* and HIF-2a inh 11.
`CC(N)=Nc1ccc([N+](=O)[O-])cc1` gave CF NFkB block 15, KKLEB cytotox 1, PAX8 inh HTS -5 and HIF-2a inh 12.
`CCCC#Cc1cnc2c(c1)C(=O)N([C@@H](C)CO)C[C@@H](C)[C@@H](CN(C)C(=O)Nc1c(C)noc1C)O2` gave EWS-Fli inh 4.
`CN(C)c1ccc(/C=C2\CCC/C(=C\c3ccccc3)C2=O)cc1` gave CF NFkB block -21, KKLEB cytotox 12, PAX8 inh HTS -10, HIF-2a inh -102 and EWS-Fli inh -9.
C[C@@H]1CN([C@H](C)CO)C(=O)Cc2cc(NC(=O)Nc3ccc(F)cc3)ccc2O[C@@H]1CN(C)Cc1ccc(C(=O)O)cc1 was read as PAX8 inh HTS -9 and EWS-Fli inh -12.
For COc1cc(NC(=O)NCc2ccco2)ccc1-c1ccc(NC(=O)NCc2ccco2)cc1OC the results were CF NFkB block -4, KKLEB cytotox -14, PAX8 inh HTS 67*, HIF-2a inh 30 and EWS-Fli inh -8.
COc1ccc(NC(=O)C(Cl)=C(Cl)Cl)cn1 was read as CF NFkB block -2, KKLEB cytotox 3, PAX8 inh HTS 52, HIF-2a inh -10 and EWS-Fli inh 8.
COc1ccc([N+](=O)[O-])cc1Nc1c2ccccc2nc2ccccc12 was read as CF NFkB block 2, KKLEB cytotox -35, PAX8 inh HTS 31, HIF-2a inh 15 and EWS-Fli inh 45.
C[C@H]1CCCCO[C@H](CN(C)Cc2ccc(C(F)(F)F)cc2)[C@@H](C)CN([C@@H](C)CO)C(=O)c2cc(NC(=O)NC3CCCCC3)ccc2O1 was read as PAX8 inh HTS 10 and EWS-Fli inh 16.
`O=C1c2ccccc2C(=O)N1OS(=O)(=O)c1ccc(F)cc1` gave CF NFkB block -8, KKLEB cytotox 12, PAX8 inh HTS -10, HIF-2a inh 29 and EWS-Fli inh 26.
`COC(=O)C(Cc1ccccc1)NC(=O)C(CC(C)C)NC(=O)OC(C)(C)C` (stereo not given) gave CF NFkB block -4, KKLEB cytotox -4, PAX8 inh HTS 4 and HIF-2a inh 8.
CN1[C@@H]2Cn3c(ccc(-c4ccccc4)c3=O)[C@H]1[C@@H](C(=O)NC1CCCCC1)[C@@H]2CO was read as PAX8 inh HTS 89* and EWS-Fli inh 8.
`CCCC#Cc1ccc([C@H]2[C@@H](CO)N3CCCCN(CC4CC4)C[C@H]23)cc1` gave PAX8 inh HTS 15 and EWS-Fli inh 15.
COc1ccccc1/C=C1\SC(=S)N(CCC(=O)NC2=NCCS2)C1=O was read as CF NFkB block -13, KKLEB cytotox 12, PAX8 inh HTS -5, HIF-2a inh 72* and EWS-Fli inh 15.
CCCS(=O)(=O)c1nc(S(=O)(=O)c2ccc(C)cc2)c(N2CCN(C)CC2)s1 was read as CF NFkB block -4, KKLEB cytotox -10, PAX8 inh HTS -3, HIF-2a inh 8 and EWS-Fli inh 12.
Cc1ccc(S(=O)(=O)N(C(=O)c2ccncc2)c2ccc(OC(=O)c3ccncc3)cc2)c(C)c1 was read as CF NFkB block 72*, KKLEB cytotox -50*, PAX8 inh HTS 19, HIF-2a inh 24 and EWS-Fli inh 13.
For CC1=CC(C)(C)N2C(=O)C3(NCCc4c3[nH]c3ccccc43)c3cc(C)cc1c32 (stereo not given) the results were CF NFkB block 15, KKLEB cytotox -5, PAX8 inh HTS 88*, HIF-2a inh -5 and EWS-Fli inh 10.

Source: PubChem BioAssay
